Test results from the supplement of paper PMC10849652.
Of roughly 7,900 targets only a part is listed; those with a hit were picked by preference. About 0.6% of all pairs of compound and target were hits. Values without a mark were called inactive.

Experiments:
Assay in all cases: log2 fold change, soluble protein after heating vs DMSO (PISA); higher = thermal stabilisation; K562 cells, 10 uM, 30 min; active = over 0.2 and 3.5 SD of the protein, either way, in both replicates (recomputed)
bafetinib = compound: Cc1ccc(NC(=O)c2ccc(CN3CC[C@H](N(C)C)C3)c(C(F)(F)F)c2)cc1Nc1nccc(-c2cncnc2)n1 [bafetinib]
Method in brief: (§1)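 Thermal stability values are relative to control samples and come from duplicates. They are expressed as log2 fold changes. For measurement, K562 cells (2×10^6 cells/mL) received 10 μM compound for 30 min, and aliquots were heated for 3 min over 48°C-58°C, pooled, and extracted at 4°C in PBS with 0.5% NP-40. Soluble protein, the supernatant after 21,000xg for 90 min, was quantified by TMTpro 16plex LC-MS/MS with equalised channel sums.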

[1] = compound: Cc1cccc(CC(=O)N2CCc3c2ccc(-c2cn(C)c4ncnc(N)c24)c3F)n1
Method in brief: as §1

nilotinib = compound: Cc1cn(-c2cc(NC(=O)c3ccc(C)c(Nc4nccc(-c5cccnc5)n4)c3)cc(C(F)(F)F)c2)cn1 [nilotinib]
Method in brief: as §1

[2] = compound: Cc1nc(Nc2n[nH]c3c2CN(C(=O)N[C@H](CN(C)C)c2ccccc2)C3(C)C)c2sccc2n1
Method in brief: as §1

dasatinib = compound: Cc1nc(Nc2ncc(C(=O)Nc3c(C)cccc3Cl)s2)cc(N2CCN(CCO)CC2)n1 [dasatinib]
Method in brief: as §1

[3] = compound: Cc1ncc(-c2ccnc(Nc3ccc(S(C)(=O)=O)cc3)n2)n1C(C)C
Method in brief: as §1

[4] = compound: Cn1cc(-c2ccc3c(c2)CCN3C(=O)Cc2cccc(C(F)(F)F)c2)c2c(N)ncnc21
Method in brief: as §1

[5] = compound: Cn1cc(-c2ccc3nnc(C(F)(F)c4ccc5ncccc5c4)n3n2)cn1
Method in brief: as §1

tipifarnib = compound: Cn1cncc1[C@@](N)(c1ccc(Cl)cc1)c1ccc2c(c1)c(-c1cccc(Cl)c1)cc(=O)n2C [tipifarnib]
Method in brief: as §1

mubritinib = compound: FC(F)(F)c1ccc(/C=C/c2nc(COc3ccc(CCCCn4ccnn4)cc3)co2)cc1 [mubritinib]
Method in brief: as §1

[6] = compound: NC(=O)Nc1cc(-c2cccc(F)c2)sc1C(=O)N[C@H]1CCCNC1
Method in brief: as §1

[7] = compound: NC(=O)c1cnc(N[C@@H]2CCCC[C@@H]2N)nc1Nc1cccc(-n2nccn2)c1
Method in brief: as §1

[8] = compound: NC1(c2ccc(-c3nc4ccn5c(=O)[nH]nc5c4cc3-c3ccccc3)cc2)CCC1
Method in brief: as §1

[9] = compound: NCC(=O)Nc1ccc(-n2nc(C(F)(F)F)cc2-c2ccc3c(ccc4ccccc43)c2)cc1
Method in brief: as §1

entinostat = compound: Nc1ccccc1NC(=O)c1ccc(CNC(=O)OCc2cccnc2)cc1 [entinostat]
Method in brief: as §1

vorinostat = compound: O=C(CCCCCCC(=O)Nc1ccccc1)NO [vorinostat]
Method in brief: as §1

citarinostat = compound: O=C(CCCCCCNC(=O)c1cnc(N(c2ccccc2)c2ccccc2Cl)nc1)NO [citarinostat]
Method in brief: as §1

silmitasertib = compound: O=C(O)c1ccc2c(c1)nc(Nc1cccc(Cl)c1)c1ccncc12 [silmitasertib]
Method in brief: as §1

[10] = compound: O=C1NC(=O)C(c2cnc3ccccn23)=C1c1cn2c3c(cc(F)cc13)CN(C(=O)N1CCCCC1)CC2
Method in brief: as §1

[11] = compound: c1cc(OCCN2CCCCC2)cc(-c2n[nH]c3ccc(-c4nnc[nH]4)cc23)c1
Method in brief: as §1

Chain of UniProt Q9BYC5 (Q9BYC5 whole entry, looked up): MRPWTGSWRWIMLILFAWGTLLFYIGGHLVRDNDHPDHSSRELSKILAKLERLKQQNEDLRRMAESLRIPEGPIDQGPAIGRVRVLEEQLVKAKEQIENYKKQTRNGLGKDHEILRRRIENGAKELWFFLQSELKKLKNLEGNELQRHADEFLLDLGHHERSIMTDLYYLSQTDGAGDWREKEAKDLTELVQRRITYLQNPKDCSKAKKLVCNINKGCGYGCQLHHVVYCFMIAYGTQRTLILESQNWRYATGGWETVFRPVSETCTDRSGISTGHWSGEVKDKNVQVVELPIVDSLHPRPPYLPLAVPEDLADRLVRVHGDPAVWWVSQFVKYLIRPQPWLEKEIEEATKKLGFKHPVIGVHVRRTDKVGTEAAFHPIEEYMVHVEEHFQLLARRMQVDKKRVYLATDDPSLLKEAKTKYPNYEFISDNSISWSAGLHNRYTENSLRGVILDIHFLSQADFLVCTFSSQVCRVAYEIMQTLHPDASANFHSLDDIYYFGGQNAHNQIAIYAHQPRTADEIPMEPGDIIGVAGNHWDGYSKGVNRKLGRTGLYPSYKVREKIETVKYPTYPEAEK
Chain of UniProt Q86VS8 (Q86VS8 whole entry, looked up): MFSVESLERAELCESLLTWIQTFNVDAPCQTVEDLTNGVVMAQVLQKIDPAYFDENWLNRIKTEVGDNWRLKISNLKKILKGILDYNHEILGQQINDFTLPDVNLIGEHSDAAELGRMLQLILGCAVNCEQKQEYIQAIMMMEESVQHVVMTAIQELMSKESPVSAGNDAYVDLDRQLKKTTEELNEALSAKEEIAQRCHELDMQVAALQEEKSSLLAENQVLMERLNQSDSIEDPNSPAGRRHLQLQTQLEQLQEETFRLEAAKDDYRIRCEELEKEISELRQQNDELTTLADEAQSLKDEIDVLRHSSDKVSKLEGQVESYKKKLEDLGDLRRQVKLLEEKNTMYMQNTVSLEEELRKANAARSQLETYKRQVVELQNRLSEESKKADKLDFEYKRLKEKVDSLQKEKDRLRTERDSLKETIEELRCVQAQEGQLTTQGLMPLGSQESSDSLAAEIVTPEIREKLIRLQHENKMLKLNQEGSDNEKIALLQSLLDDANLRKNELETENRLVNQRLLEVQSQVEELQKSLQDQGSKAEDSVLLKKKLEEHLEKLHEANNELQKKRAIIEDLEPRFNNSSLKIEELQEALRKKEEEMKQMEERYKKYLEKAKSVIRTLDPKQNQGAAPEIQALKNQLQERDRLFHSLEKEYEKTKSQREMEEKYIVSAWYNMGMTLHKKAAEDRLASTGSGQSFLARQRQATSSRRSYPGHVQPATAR
Chain of UniProt P15976 (P15976 whole entry, looked up): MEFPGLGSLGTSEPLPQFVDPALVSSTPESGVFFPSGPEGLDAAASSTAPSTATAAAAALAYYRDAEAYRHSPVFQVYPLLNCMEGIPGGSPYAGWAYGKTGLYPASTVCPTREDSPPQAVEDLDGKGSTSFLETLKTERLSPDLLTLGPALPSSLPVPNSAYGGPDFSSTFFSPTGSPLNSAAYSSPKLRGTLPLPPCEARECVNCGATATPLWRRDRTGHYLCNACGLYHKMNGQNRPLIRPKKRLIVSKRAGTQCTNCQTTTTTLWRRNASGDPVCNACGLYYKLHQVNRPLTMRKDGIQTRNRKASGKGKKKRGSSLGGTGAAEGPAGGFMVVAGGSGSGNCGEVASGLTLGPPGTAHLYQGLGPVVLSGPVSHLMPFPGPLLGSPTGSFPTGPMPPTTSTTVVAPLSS
Chain of UniProt Q7Z4Q2 (Q7Z4Q2 whole entry, looked up): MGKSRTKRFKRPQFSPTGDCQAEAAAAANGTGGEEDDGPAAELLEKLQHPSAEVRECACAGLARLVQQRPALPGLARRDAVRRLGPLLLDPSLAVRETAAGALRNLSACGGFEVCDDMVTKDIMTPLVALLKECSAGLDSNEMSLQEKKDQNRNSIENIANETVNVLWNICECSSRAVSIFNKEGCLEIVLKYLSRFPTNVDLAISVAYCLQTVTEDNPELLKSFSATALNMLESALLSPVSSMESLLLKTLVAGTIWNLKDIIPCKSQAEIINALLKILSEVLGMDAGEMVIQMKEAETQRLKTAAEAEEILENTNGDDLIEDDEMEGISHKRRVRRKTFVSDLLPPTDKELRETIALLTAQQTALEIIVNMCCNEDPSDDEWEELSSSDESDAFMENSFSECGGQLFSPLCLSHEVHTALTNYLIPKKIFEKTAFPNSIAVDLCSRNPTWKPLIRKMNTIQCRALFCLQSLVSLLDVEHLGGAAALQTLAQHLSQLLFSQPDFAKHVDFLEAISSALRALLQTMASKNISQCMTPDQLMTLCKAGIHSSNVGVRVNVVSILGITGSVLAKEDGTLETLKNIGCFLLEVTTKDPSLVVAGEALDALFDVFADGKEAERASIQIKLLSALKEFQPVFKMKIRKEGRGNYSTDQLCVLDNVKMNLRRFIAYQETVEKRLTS
Chain of UniProt P36915 (P36915 whole entry, looked up): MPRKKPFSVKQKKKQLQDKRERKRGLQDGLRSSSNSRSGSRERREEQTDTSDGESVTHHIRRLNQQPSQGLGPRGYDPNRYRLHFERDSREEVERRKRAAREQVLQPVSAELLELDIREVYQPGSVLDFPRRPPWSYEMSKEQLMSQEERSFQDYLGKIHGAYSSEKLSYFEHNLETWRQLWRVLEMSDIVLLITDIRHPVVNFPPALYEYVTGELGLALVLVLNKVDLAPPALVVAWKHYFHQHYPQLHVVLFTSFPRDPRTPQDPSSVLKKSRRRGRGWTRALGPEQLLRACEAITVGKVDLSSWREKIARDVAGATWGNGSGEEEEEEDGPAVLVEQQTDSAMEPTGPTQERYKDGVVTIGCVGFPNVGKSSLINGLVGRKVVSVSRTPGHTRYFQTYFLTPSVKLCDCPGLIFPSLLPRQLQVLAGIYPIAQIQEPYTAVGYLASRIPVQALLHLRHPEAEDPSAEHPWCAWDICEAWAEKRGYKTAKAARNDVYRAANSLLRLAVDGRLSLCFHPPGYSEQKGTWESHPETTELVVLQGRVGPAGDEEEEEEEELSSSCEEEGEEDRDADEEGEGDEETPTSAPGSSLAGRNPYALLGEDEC
Chain of UniProt Q86UL3 (Q86UL3 whole entry, looked up): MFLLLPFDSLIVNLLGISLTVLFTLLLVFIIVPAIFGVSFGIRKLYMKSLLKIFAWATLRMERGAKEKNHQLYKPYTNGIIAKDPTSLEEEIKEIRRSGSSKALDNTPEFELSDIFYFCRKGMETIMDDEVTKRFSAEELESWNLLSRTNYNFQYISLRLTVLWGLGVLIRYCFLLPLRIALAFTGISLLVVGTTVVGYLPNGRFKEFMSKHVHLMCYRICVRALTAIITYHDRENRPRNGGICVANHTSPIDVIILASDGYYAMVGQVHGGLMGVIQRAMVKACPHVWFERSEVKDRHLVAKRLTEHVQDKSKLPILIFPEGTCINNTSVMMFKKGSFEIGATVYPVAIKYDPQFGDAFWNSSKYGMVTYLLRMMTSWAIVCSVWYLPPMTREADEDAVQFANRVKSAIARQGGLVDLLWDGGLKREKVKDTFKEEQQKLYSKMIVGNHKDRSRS
Chain of UniProt P30711 (P30711 whole entry, looked up): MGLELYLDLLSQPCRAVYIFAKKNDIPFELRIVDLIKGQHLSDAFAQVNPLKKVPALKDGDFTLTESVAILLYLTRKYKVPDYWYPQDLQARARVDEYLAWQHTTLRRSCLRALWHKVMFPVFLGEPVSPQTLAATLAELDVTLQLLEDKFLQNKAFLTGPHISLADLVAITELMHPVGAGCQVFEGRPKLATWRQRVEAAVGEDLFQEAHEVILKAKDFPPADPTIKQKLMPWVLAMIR
Chain of UniProt Q8IVV7 (Q8IVV7 whole entry, looked up): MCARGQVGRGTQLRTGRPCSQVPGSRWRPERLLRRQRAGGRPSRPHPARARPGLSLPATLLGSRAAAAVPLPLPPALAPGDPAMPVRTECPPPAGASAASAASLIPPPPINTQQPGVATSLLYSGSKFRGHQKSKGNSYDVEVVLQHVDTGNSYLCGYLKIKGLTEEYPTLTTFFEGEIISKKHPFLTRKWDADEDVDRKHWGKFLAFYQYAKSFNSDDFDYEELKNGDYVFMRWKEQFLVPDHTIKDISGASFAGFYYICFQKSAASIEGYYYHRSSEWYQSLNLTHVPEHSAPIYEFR
Chain of UniProt P52655 (P52655 whole entry, looked up): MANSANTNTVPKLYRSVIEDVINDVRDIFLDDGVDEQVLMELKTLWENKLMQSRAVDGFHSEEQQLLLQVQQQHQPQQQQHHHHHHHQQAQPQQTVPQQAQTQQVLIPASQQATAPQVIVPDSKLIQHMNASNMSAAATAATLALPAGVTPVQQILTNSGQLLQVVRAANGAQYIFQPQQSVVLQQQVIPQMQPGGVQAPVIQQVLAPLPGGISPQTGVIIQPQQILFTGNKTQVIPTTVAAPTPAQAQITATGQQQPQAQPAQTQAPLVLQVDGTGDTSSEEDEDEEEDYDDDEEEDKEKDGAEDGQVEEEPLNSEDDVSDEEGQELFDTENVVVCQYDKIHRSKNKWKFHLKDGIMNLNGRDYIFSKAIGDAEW
Chain of UniProt P01112 (P01112 whole entry, looked up): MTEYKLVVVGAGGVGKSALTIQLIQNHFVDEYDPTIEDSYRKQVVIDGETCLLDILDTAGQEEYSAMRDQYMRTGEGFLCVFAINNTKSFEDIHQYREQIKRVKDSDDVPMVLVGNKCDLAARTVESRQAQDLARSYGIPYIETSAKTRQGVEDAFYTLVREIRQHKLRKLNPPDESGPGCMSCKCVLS
Chain of UniProt Q00403 (Q00403 whole entry, looked up): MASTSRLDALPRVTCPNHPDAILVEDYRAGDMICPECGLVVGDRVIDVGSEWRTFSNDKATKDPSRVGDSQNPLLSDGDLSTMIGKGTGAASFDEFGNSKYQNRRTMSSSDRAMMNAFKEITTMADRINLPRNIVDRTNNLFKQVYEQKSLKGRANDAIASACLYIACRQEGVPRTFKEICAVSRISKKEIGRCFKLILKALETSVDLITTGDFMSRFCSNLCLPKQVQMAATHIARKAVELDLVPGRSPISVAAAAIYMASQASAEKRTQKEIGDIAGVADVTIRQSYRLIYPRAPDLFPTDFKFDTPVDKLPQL

| Target | log2 fold change (bafetinib) | log2 fold change [1] | log2 fold change (nilotinib) | log2 fold change [2] | log2 fold change (dasatinib) | log2 fold change [3] | log2 fold change [4] | log2 fold change [5] | log2 fold change (tipifarnib) | log2 fold change (mubritinib) | log2 fold change [6] | log2 fold change [7] | log2 fold change [8] | log2 fold change [9] | log2 fold change (entinostat) | log2 fold change (vorinostat) | log2 fold change (citarinostat) | log2 fold change (silmitasertib) | log2 fold change [10] | log2 fold change [11] |
| --- | --- | --- | --- | --- | --- | --- | --- | --- | --- | --- | --- | --- | --- | --- | --- | --- | --- | --- | --- | --- |
| GTF2A1 (UniProt P52655) | 0 | -0.047 | 0.111 | -0.047 | 0.068 | -0.078 | 0.081 | 0.349 | 0.144 | -0.008 | -0.029 | 0.249 | 0.01 | 0.093 | -0.116 | -0.031 | -0.035 | 0.004 | -0.028 | 0.016 |
| GID4 (UniProt Q8IVV7) | -0.059 | -0.058 | -0.051 | 0.003 | -0.086 | 0.038 | -0.042 | -0.032 | 0.116 | -0.029 | -0.165 | -0.03 | -0.032 | -0.146 | 0.289 (active) | -0.074 | 0.006 | 0.118 | -0.017 | -0.052 |
| HDAC7 isoform 5 (UniProt Q8WUI4) | -0.023 | 0.033 | 0.024 | -0.378 (active) | -0.134 | -0.161 | 0.026 | -0.021 | 0.093 | -0.006 | 0.009 | 0.123 | 0.188 | -0.036 |  | 0.027 | 0.032 | 0.021 | 0.032 | -0.163 |
| GMEB2 (UniProt Q9UKD1) | 0.019 | 0.013 | 0.019 | -0.021 | -0.036 | -0.05 | -0.084 | -0.006 | -0.011 | -0.041 | -0.039 | -0.079 | 0.056 | -0.119 | 0.064 | 0.063 | 0.086 | 0.044 | -0.194 | -0.037 |
| GNL1 (UniProt P36915) | -0.02 | 0.019 | -0.024 | 0.05 | -0.084 | 0.054 | 0.047 | -0.03 | -0.152 | 0.009 | -0.045 | -0.071 | -0.114 | -0.019 | 0.001 | 0.008 | 0.022 | -0.021 | -0.005 | -0.011 |
| HDAC10 (UniProt Q969S8) | -0.255 | -0.073 | -0.118 | -0.075 | -0.027 | -0.08 | 0.071 | 0.001 | 0.046 | 0.116 |  | 0.061 | -0.076 | -0.033 |  | 0.208 | 0.062 | -0.271 |  | -0.09 |
| FUT8 (UniProt Q9BYC5) | -0.062 | -0.042 | -0.008 | 0.006 | 0.031 | 0.054 | -0.276 | 0.022 |  | -0.037 | -0.022 | 0.094 | -0.107 | -0.014 | 0.042 | -0.001 | 0.108 | 0.013 | -0.146 | 0.027 |
| HOOK3 (UniProt Q86VS8) | -0.047 | 0.029 | -0.088 | -0.078 | -0.07 | 0.009 | 0.002 | -0.027 | -0.001 | -0.024 | 0.05 | -0.077 | -0.079 | -0.081 | 0.063 | 0.056 | -0.022 | 0.101 | -0.049 | -0.05 |
| GSTT1 (UniProt P30711) | -0.019 | -0.144 | 0.056 | -0.019 | 0.143 | -0.033 | 0.014 | 0.043 | -0.065 | 0.012 |  | 0.012 | 0.03 | 0.08 |  | -0.022 | -0.018 | -0.074 | 0.019 | -0.012 |
| HRAS (UniProt P01112) | -0.033 | 0.063 | 0.109 | 0.024 | 0 | 0.003 | 0.041 | -0.007 | 0.006 | 0.033 | 0.103 | 0.233 | 0.071 | 0.366 (active) | -0.012 | -0.009 | -0.067 | 0.003 | 0 | 0.007 |
| HEATR5B (UniProt Q9P2D3) | -0.007 | 0.014 | -0.049 | -0.066 | -0.119 | 0.072 | -0.029 | -0.012 | -0.052 | 0.034 | 0.01 | 0.012 | -0.152 | -0.028 | -0.03 | -0.008 | 0 | -0.053 | 0.083 | 0.056 |
| HDAC2 (UniProt Q92769) | 0.137 | -0.046 | -0.01 | 0.009 | 0.007 | -0.002 | -0.01 | -0.001 | 0.027 | 0.015 | -0.01 | -0.037 | -0.013 | -0.039 |  |  | 1.04 (active) | 0.04 | -0.021 | -0.041 |
| GTF2B (UniProt Q00403) | -0.005 | 0.139 | -0.134 | -0.13 | -0.247 | 0.006 | 0.031 | 0.102 | -0.082 | 0.007 | -0.009 | -0.08 | -0.172 | -0.056 | 0.047 | 0.211 | 0.037 | 0.005 | -0.156 | 0.022 |
| GPAT4 (UniProt Q86UL3) | -0.138 | -0.028 | -0.047 | 0.049 | -0.024 | -0.009 | 0.093 | -0.018 | -0.069 | -0.008 | -0.031 | 0.002 | -0.012 | -0.028 | -0.107 | -0.017 | 0.004 | -0.005 | -0.077 | -0.068 |
| GATA1 (UniProt P15976) | -0.09 | 0.007 | 0.028 | 0.033 | 0.157 | -0.008 | -0.084 | -0.017 | -0.015 | -0.033 | 0.009 | 0.012 | -0.018 | 0.059 | -0.084 | -0.164 | -0.166 | 0.065 | -0.039 | -0.096 |
| HEATR3 (UniProt Q7Z4Q2) | 0.058 | 0.389 (active) | -0.045 | -0.088 | -0.073 | -0.073 | -0.008 | 0.138 | -0.011 | -0.079 | 0 |  | -0.248 | -0.103 | 0.052 | -0.017 | 0.075 | 0.02 | -0.051 | 0.047 |
